High-throughput results: PubChem BioAssay, National Center for Advancing Translational Sciences (NCATS)
GFP derepression: epigenetic modulators derepressing GFP locus in mouse cells. mouse C127i GFP locus derepression, cytometry, 30 h. Potency, µM (titrated, usually from 46.1 µM), for the others: at the top dose GFP derepression (activation). 68,000 tested, 0.09% active. AID 597; also: % of control where 0% means no effect
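Locus derepression in mouse mammary C127i cells whose integrated CMV-GFP reporter is normally silent; GFP expression after 30 h compound treatment was quantified by counting fluorescent cells.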
Peg3 imprint: genomic imprint erasure induction. mouse ES Peg3-LacZ reporter, beta-gal luminescence, 40 h. Potency, µM (doses to about 60.7 µM), without a hit: at the top dose activity change, positive = activation, most hits filed as activators. 110,000 tested, 0.02% active; also: potency is read from the fitted curve at half-maximal effect
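Each well holds 300 Peg3LacZ-Neo (maternal) female ES cells incubated 40 h at 37C, 5% CO2. LacZ is measured by BetaGlo luminescence, with AC50 and maximum efficacy derived from dose-response curves.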
CRE Fsk mod: CRE-bla signaling modulation under forskolin stimulation; CHO CRE-bla reporter (cAMP response element driving beta-lactamase), forskolin EC10, beta-lactamase ratio; Potency, µM (titrated, usually from 38.2 µM), without a hit: at the top dose activity change, negative = inhibition, most hits filed as activators; 71,000 tested, 2.5% active; active = well fitted activation curve with a large enough effect in the signal ratio, with a control signal flat, not every such curve was filed as active; inconclusive = small, poorly fitted or top-dose-only effect, or effect the other way, or a change in a side signal; the % refers to the signal ratio; also: potency is read from the fitted curve at half-maximal effect; % of control where 0% means no effect
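CRE-bla CHO cells stimulated with EC10 NKH 477 (water-soluble forskolin) and compound titrations, 3 h at 37C; beta-lactamase read with CCF4 after 2 h at room temperature. Activity from 460/530 nm emission ratio, AC50 values for positive or negative modulation.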
IkB sig inh: inhibitors of IkB signaling in ABC-DLBCL cells | Potency, µM (series often up to 57.1 µM), for inactives: top-dose IkBa stabilization activation | AID 445 | ABC-DLBCL IkBa-CBG/CBR dual luciferase ratio, 4 h; response scale: scaled: untreated 0%, proteasome inhibitor 100% | 110,000 tested, 0.04% active; active = well fitted curve in the direction sought with a large enough effect in the signal ratio, not every such curve was filed as active; inconclusive = small, poorly fitted or top-dose-only effect, or a change in a side signal; the % refers to the signal ratio;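 also: potency is read from the fitted curve at half-maximal effect; the direction sought is a rising ratio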
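In this assay, an IκBα–CBG68 fusion accumulates when IKK-driven degradation is blocked; native CBR normalizes for cell number. OCI-Ly3 cells were treated 4 h with compound and doxycycline, then green and red light read after Chroma-Glo addition.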
HBB splicing: hemoglobin beta splicing modulation; HBB splicing reporter cell assay, activation; EGFP reporter with mutant IVS2-654 intron; response scale: normalised to 500 nM splice-correcting PNA; 65,000 tested, 0.06% active; AID 925; Potency, µM (series often up to 46.1 µM), for inactives: top-dose activation, most hits filed as activators; also: potency is read from the fitted curve at half-maximal effect; 0% is about no effect
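Compounds were applied for 2 days to HeLa EGFP-654 cells, 500/well in Optimem with 2% FCS. The reporter's EGFP is disrupted by mis-splicing of beta-globin intron IVS2-654. Readout: summed well GFP fluorescence from 488 nm laser scanning; reference was 500 nM antisense […] 654 PNA.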
Numbers without * were called inactive; ? = inconclusive; nt = not tested or not shown; [ ] = dose if it differs, or a comment. The sample as a whole holds a higher share of hits than the screen did. Unless noted, calls follow the shape of the dose curve; as a rule, active = well fitted curve in the direction sought with a large enough effect; inconclusive = small, poorly fitted or top-dose-only effect, or another doubt; inactive = no such curve, though single readings can be large; an effect the other way counts as inactive or inconclusive.

SMILES	GFP derepression	Peg3 imprint	CRE Fsk mod	IkB sig inh	HBB splicing
COCc1cc(C)nc(SCC(=O)Nc2ccc3c(c2)OCO3)c1C#N	-1%	-24%	?	1%	0%
Cc1nn(-c2ccccc2)c2sc(C(=O)N3CCc4ccccc4C3)cc12	0%	-12%	4µM*	?	0%[57.5 µM]
O=C(CSc1nc2scc(-c3ccco3)c2c(=O)n1-c1ccccc1)NCC1CCCO1 (centres undefined)	-3%	-40%	?	7.9µM*	2%
O=C(Nc1nc(-c2ccccn2)cs1)c1ccc(Cl)s1	nt	-13%	-1%	1µM*	-2%
CS(=O)(=O)Nc1cccc(-c2nc(NCc3ccccc3)c3ccccc3n2)c1	-3%[9.22 µM]	-4%	?	-6%[11.4 µM]	-1%
COCCn1c(=O)c(-c2ccc(OC)cc2)nc2cnc(OC)nc21	5%[9.22 µM]	nt	10µM*	2%[11.4 µM]	0%
COc1cccc(Cn2c(=O)c(C)nc3cnc(N(C)C)nc32)c1	-3%[9.22 µM]	-2%	13µM*	3%[11.4 µM]	1%
Cc1c(N=Cc2ccco2)c(=O)n(-c2ccccc2)n1C	-2%	-4%	-1%[7.6 µM]	0%	-5%[0.0738 µM]
CCN(CCCn1c(SCC#N)nc2ccccc2c1=O)c1ccccc1	0%	-25%	2.5µM*	3%	0%
COc1cccc(-n2c(SCC(=O)Nc3cc(C)on3)nc3c([nH]c4ccccc43)c2=O)c1	nt	-17%	4µM*	8%	0%
C#CCSc1nc(-c2cccs2)ccc1C#N	-1%	-26%	7.9µM*	-1%	3%
NC(=O)CSc1nc2scc(-c3ccco3)c2c(=O)n1-c1ccccc1	0%	28%	?	0%	0%[57.5 µM]
Cc1cccc(-c2cc3nc4c(c(N5CCC6(CC5)OCCO6)n3n2)CCCC4)c1	4%	-4%	?	?	0%[57.5 µM]
COc1ccc(C2=Nn3c(nnc3-c3cccnc3)SC2)cc1	-3%	-12%	10µM*	4%	3%
Cc1c(C(=O)OCC2CCCO2)[nH]c2c1C(=O)CC(c1ccco1)C2 (centres undefined)	0%	-19%	?	-2%	-1%
COc1cccc(Nc2ncc3nc(C)c(=O)n(Cc4cccs4)c3n2)c1	19%[9.22 µM]	-4%	?	-3%[11.4 µM]	16µM*
COc1ccc(NC(=O)c2cc3c(=O)n(C)c4ccccc4c3n2C)cc1OC	nt	-17%	4µM*	3%	0%
Cc1cc(C)c2c(=O)c3c(oc2c1)C(=O)N(Cc1ccc(F)cc1)C3c1cccc(O)c1 (centres undefined)	nt	17%[10.9 µM]	nt	?	nt
COc1cc2c(cc1OC)-c1cc(NC3CC3)nc(=O)n1CC2	-1%	-17%	10µM*	4%	0%
CS(=O)(=O)Nc1cccc(-c2nc(NCc3cccnc3)c3ccccc3n2)c1	11%[9.22 µM]	-20%	4µM*	-7%[11.4 µM]	2%
O=C(CSc1n[nH]c(-c2ccccc2)n1)c1ccccc1	nt	-6%	-6%	1%	0%
Cc1cccc(OCC(=O)NCc2ccc3c(c2)CCN3C(=O)c2ccccc2)c1	nt	?	nt	0%	nt
O=c1c2c(-c3ccco3)csc2nc(SCc2cn3cccnc3n2)n1-c1ccccc1	0%	2%	1µM*	0%	-1%
COCCCn1c(SCC(=O)Nc2ccccc2OC)nc2c(sc3ccccc32)c1=O	nt	-17%[10.9 µM]	nt	?	nt
COc1ccc(Nc2nc(N3CCCCC3)nc(N3CCCCC3)n2)c(OC)c1	-2%	-3%	?	0%	-3%[0.0738 µM]
CCn1c(N2CCN(CC(=O)c3c(C)n(C)c4ccccc34)CC2)nc2c1c(=O)[nH]c(=O)n2C	0%	-13%	10µM*	-2%	1%[1.84 µM]
COCCNc1nc(-c2ccc(C(=O)N(C)C)cc2)nc2ccccc12	-1%[9.22 µM]	-14%	?	-1%[11.4 µM]	1%
Cc1nc2cnc(N(C)C)nc2n(C2CC2)c1=O	2%[9.22 µM]	?	10µM*	-1%[11.4 µM]	0%
COC(=O)c1ccc(CSc2nc3c(c(=O)n2-c2ccccc2)SCC3)o1	nt	-7%	?	2%	-1%
COc1ccc(-n2c(=O)c(-c3cccs3)nc3cnc(Oc4ccccc4)nc32)cc1	3%[9.22 µM]	nt	?	0%[11.4 µM]	9%
